In the library only some 2.8% were active in any assay of this set; here they are far more common.
CF NFkB inh = cystic fibrosis NF-kB activation inhibition; KKLEB NF-kB-GFP reporter, PAF-induced, GFP fluorescence overnight; inhibition, % at 5 µM; 0.86% of 360,000 active;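 active means at least 50% inhibition at 5 µM, scaled per plate between neutral and stimulator controls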;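 further: PAF is a Pseudomonas aeruginosa culture filtrate used as stimulus; plate controls were PAF-stimulated DMSO wells for no effect and unstimulated DMSO wells for full effect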
MITF TRPM1 inh = reduces MITF-dependent TRPM1 promoter luciferase signal. inhibition, % at 12.5 µM. SK-MEL-5 TRPM1 promoter luciferase, 24 h. 0.83% of 330,000 active;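 active means mean inhibition across replicates of 60% or more, whatever share of single replicates reaches that level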
Peg3 prom inh = inhibitors of Peg3 promoter. HeLa PEG-Prom luciferase reporter, luminescence, overnight. 1.7% of 360,000 active. inhibition, % at 20 µM. AID 588405;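 active means inhibition of at least 50% at 20 µM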
KKLEB cytotox = reduces viability of KKLEB cystic fibrosis airway cells; 0.36% of 360,000 active; activity change (cytotoxicity), % at 5 µM; KKLEB CF airway cells viability, ATPlite luminescence, overnight; stronger effect = lower value; cells stimulated with P. aeruginosa culture filtrate; AID 602141;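 active means corrected activity change at or below -50% at 5 µM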
HIF-2a block = HIF-2a inhibition; 786-0 RCC cells HIF-2a reporter, luciferase luminescence, overnight; inhibition, % at 18.8 µM; 0.72% of 360,000 active; AID 624352;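 active means inhibition of the luminescence signal of 40% or more relative to plate controls, in a single-dose primary screen at 18.75 µM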
Shn3 3UTR inh = inhibitors of Schnurri-3 3'UTR reporter in osteoblasts; Clone20 osteoblast Shn3 3'UTR firefly luciferase, 24 h; inhibition, % at 12.5 µM; 0.52% of 360,000 active;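 active means mean inhibition of at least 75% with every replicate also reaching 75%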;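 further: 0% = median of neutral control wells and 100% = pilot-screen positive control compound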
Active calls of the source: *; x = no result shown.

SMILES	CF NFkB inh	MITF TRPM1 inh	Peg3 prom inh	KKLEB cytotox	HIF-2a block	Shn3 3UTR inh
Cc1c(C(=O)Nc2cccc([N+](=O)[O-])c2)cnn1-c1ccccc1	-20	-63	-322	10	-358	-147
CCOC(=O)COc1ccc(S(=O)(=O)NCc2ccncc2)cc1	-8	9	4	-3	14	72
C#CCOCCOCCOCCNc1nc(N2CCN(C(=O)CCCCCCCCCCNC(=O)[C@H](CCCCN)n3cc(C)nn3)CC2)nc(N2CCN(C(=O)CCCCCCCCCCNC(=O)[C@@H]([C@H](C)CC)n3cc(CCCCCN)nn3)CC2)n1	4	105*	94*	11	4	77
C[C@H]1CN([C@@H](C)CO)C(=O)CCCn2nncc2CO[C@@H]1CN(C)C(=O)c1ccc2ccn(C)c2c1	-2	x	-7	5	6	-12
COc1ccc(/C=N/NC(=O)c2c(Br)cnn2C)c2ccccc12	-18	9	7	4	-11	14
Nc1ccc(-c2nc3ccc(N)cc3[nH]2)cc1	-27	4	-118	8	-28	-30
O=C(c1cnc(N2CCN(c3ncccn3)CC2)c2ccccc12)N1CCN(c2ccccn2)CC1	8	9	28	-3	22	33
Cc1ccc(C(C(=O)NCc2ccccc2)N(Cc2ccco2)C(=O)c2snc(C(N)=O)c2N)o1 (stereo not given)	22	5	52*	-6	16	8
COc1cc2cc(-c3ccc(OC)c(OC)c3C)nc(N)c2cc1OC	10	x	65*	2	23	x
CCCCCCCCCCCCCCCCn1cc[n+](C)c1	84*	70*	108*	-94*	82*	81
Cc1ccc(C(=O)Nc2ccccc2N2CCCC2)cc1	-24	1	7	-6	-17	9
COc1cccc(CN2CCC2(C)C(=O)Nc2cccc(Oc3ccccc3)c2)c1F (stereo not given)	-4	x	52*	-3	3	7
CC1(C)Cc2c(sc(NC(=O)c3ccc4c(c3)OCCO4)c2C(N)=O)C(C)(C)N1	8	0	18	3	17	-30
Cc1ccc(NC(=O)c2nc[nH]c2C(=O)NCCCCCNC(=O)OC(C)(C)C)cc1	24	18	29	-7	1	25
O=C(O)c1cccc(N/N=C/c2cccc3ccccc23)c1	-1	81*	26	9	38	39
Cc1cc(O)c(Sc2ncn[nH]2)cc1NS(=O)(=O)c1ccc(Cl)cc1	19	-2	7	2	11	-6
COCCCNC1=C(Cl)C(=O)c2ccccc2C1=O	-33	39	-77	18	84*	x
COC(=O)c1c(NC(=O)c2ccc(S(=O)(=O)N3CC(C)OC(C)C3)cc2)sc2c1CCN(C)C2 (stereo not given)	-3	x	17	-33	2	16
Cc1ccc(Nc2nc(N)c3ccccc3n2)cc1C	-3	6	-20	-54*	-26	32
CC(C)CC(=O)/C(=C/c1ccc(N(C)C)cc1)n1cncn1	-7	11	-9	4	-1	23
COc1ccc(OC(=O)N2C/C(=C/c3ccccc3)C(=O)/C(=C\c3ccccc3)C2)cc1	64*	86*	105*	-37	59*	19
O=C(NC1CCCC1)C1c2ccccc2OCC(=O)N1C1CC1 (stereo not given)	x	x	x	x	7	x
Cc1nn(CC(=O)Nc2ccc3c(c2)OCO3)c(C)c1Cl	-20	-24	-86	-2	-62	-20
Nc1nc(SCc2ccc(Cl)cc2Cl)nc2nc3c(cc12)CCCC3	33	5	43	-31	17	31
Cc1ccc2c(Cl)cc(Cl)c(O)c2n1	52*	73*	46	-35	6	66
SMILES	CF NFkB inh	MITF TRPM1 inh	Peg3 prom inh	KKLEB cytotox	HIF-2a block	Shn3 3UTR inh
Nc1cc(Nc2ccccc2)ccn1	-9	-2	-18	-24	4	10
COc1cccc(/C=C2/SC(=S)N(CCCC(=O)Nc3ccc(O)cc3)C2=O)c1	21	-9	99*	-16	20	29
COc1ccc(CNc2nc3c(c(=O)n(Cc4ccc(Br)cc4)c(=O)n3C)n2C)cc1	25	24	48	-14	26	34
COc1ccc(C=C2C(=O)c3ccccc3C2=O)cc1O	-8	11	-4	-8	11	8
O=C(Nc1ccncc1)c1cccc(S(=O)(=O)N2CCc3ccccc32)c1	10	18	18	-2	21	91*
O=C(OCc1cn([C@@H]2C[C@H](c3ccc(Cl)cc3)N(C(=O)C3CCCCC3)C[C@H]2O)nn1)c1ccccc1	-38	x	18	-22	5	-19
O=C(N/N=C/c1ccccn1)c1cc([N+](=O)[O-])cc([N+](=O)[O-])c1	-5	67*	12	-6	14	-5
CN(C)CCNC(=O)/C(=C/c1ccc(-c2ccc(Cl)cc2Cl)o1)NC(=O)c1ccccc1	27	95*	111*	-27	13	-17
CC(=O)N1CCN(S(=O)(=O)c2cccc(C(=O)NCCC3=CCCCC3)c2)CC1	5	-7	4	11	9	11
CN(CC(=O)Nc1cccc(S(=O)(=O)N2CCOCC2)c1)CC(=O)Nc1ccc(Cl)c(C(F)(F)F)c1	-6	16	29	6	9	88*
COc1ccc(CNC(=O)CSCc2ccccc2Cl)cc1	-4	-29	-102	1	-187	-28
N#Cc1cnc(NN)nc1	-23	7	-8	12	19	-50
CCOC(=O)/C=C(\C)Sc1cc(O)c2ccccc2c1O	88*	83*	38	-43	0	66
CCOC(=O)C(Cc1nc(OCc2ccccc2)cc(OCc2ccccc2)n1)=NO	40	-8	55*	-3	11	17
Cc1ccc(CNC(=O)c2ccc([N+](=O)[O-])o2)cc1	-9	51	2	14	9	-16
CC(C)C(=O)NC(c1ccc([N+](=O)[O-])cc1)c1c(O)ccc2ccccc12 (stereo not given)	10	1	52*	-37	-18	-18
Cc1cc(C)cc(-n2c(N)c(C(=O)Nc3c(C)n(C)n(-c4ccccc4)c3=O)c3nc4ccccc4nc32)c1	14	-1	91*	-45	-7	14
CCC(=O)NC1=C(Cl)C(=O)C(NC(=O)CC)=C(Cl)C1=O	37	23	81*	-2	96*	17
COc1cccc(CNCCNC(=O)c2nonc2N)c1	0	3	-4	-6	5	-5

Compound activity deposited in PubChem BioAssay by several laboratories.
